Source: the supplement of paper PMC10849652
The full data set covers some 7,900 targets. This sample favours those with a hit. About 0.6% of all pairs of compound and target were hits.

Experiments:
Test in all cases: log2 fold change, soluble protein after heating vs DMSO (PISA); higher = thermal stabilisation; K562 cells, 10 uM, 30 min; active = over 0.2 and 3.5 SD of the protein, either way, in both replicates (recomputed)
saracatinib = compound: CN1CCN(CCOc2cc(OC3CCOCC3)c3c(Nc4c(Cl)ccc5c4OCO5)ncnc3c2)CC1 [saracatinib]
Outline: (§1)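 K562 cells (2×10^6 cells/mL) were treated with 10 μM compound for 30 min, and aliquots were heated for 3 min over 48°C-58°C. Pooled aliquots were extracted in PBS with 0.5% NP-40 at 4°C, and the supernatant after 21,000xg for 90 min was measured by TMTpro 16plex LC-MS/MS with channel sums equalised. Reported thermal stability, relative to control samples and from duplicates, is a log2 fold change.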

alvocidib = compound: CN1CC[C@H](c2c(O)cc(O)c3c(=O)cc(-c4ccccc4Cl)oc23)[C@H](O)C1 [alvocidib]
Outline: as §1

Tubastatin A = compound: CN1CCc2c(c3ccccc3n2Cc2ccc(C(=O)NO)cc2)C1 [Tubastatin A]
Outline: as §1

[1] = compound: CNC(=O)C1=CC=CC=C1NC2=NC(=NC=C2Cl)NC3=C(C=C(C=C3)N4CCOCC4)OC
Outline: as §1

defactinib = compound: CNC(=O)c1ccc(Nc2ncc(C(F)(F)F)c(NCc3nccnc3N(C)S(C)(=O)=O)n2)cc1 [defactinib]
Outline: as §1

rucaparib = compound: CNCc1ccc(-c2[nH]c3cc(F)cc4c3c2CCNC4=O)cc1 [rucaparib]
Outline: as §1

[2] = compound: CNc1nc(-c2ccc3c(N)n[nH]c3c2)cc(N2C[C@@H](C(=O)NC3CCCCC3)CC[C@H]2C)n1
Outline: as §1

encorafenib = compound: COC(=O)N[C@@H](C)CNc1nccc(-c2cn(C(C)C)nc2-c2cc(Cl)cc(NS(C)(=O)=O)c2F)n1 [encorafenib]
Outline: as §1

[3] = compound: COC(=O)[C@H](CCSC)NC(=O)C1=C(C=C(C=C1)NC[C@H](CS)N)C2=CC=CC=C2
Outline: as §1

zotarolimus = compound: CO[C@H]1C[C@@H]2CC[C@@H](C)[C@@](O)(O2)C(=O)C(=O)N2CCCC[C@H]2C(=O)O[C@H]([C@H](C)C[C@@H]2CC[C@H](n3cnnn3)[C@H](OC)C2)CC(=O)[C@H](C)/C=C(\C)[C@@H](O)[C@@H](OC)C(=O)[C@H](C)C[C@H](C)/C=C/C=C/C=C/1C [zotarolimus]
Outline: as §1

idasanutlin = compound: COc1cc(C(=O)O)ccc1NC(=O)[C@@H]1N[C@@H](CC(C)(C)C)[C@](C#N)(c2ccc(Cl)cc2F)[C@H]1c1cccc(Cl)c1F [idasanutlin]
Outline: as §1

alisertib = compound: COc1cc(Nc2ncc3c(n2)-c2ccc(Cl)cc2C(c2c(F)cccc2OC)=NC3)ccc1C(=O)O [alisertib]
Outline: as §1

[4] = compound: COc1cc2nc(-c3cc(F)ccc3O)nc(N[C@@H]3CNC[C@H]3C(C)(C)O)c2cc1OC
Outline: as §1

gefitinib = compound: COc1cc2ncnc(Nc3ccc(F)c(Cl)c3)c2cc1OCCCN1CCOCC1 [gefitinib]
Outline: as §1

[5] = compound: COc1cccc2cc(-c3nc([C@H]4CC[C@H](C(=O)O)CC4)n4ncnc(N)c34)[nH]c12
Outline: as §1

lapatinib = compound: CS(=O)(=O)CCNCc1ccc(-c2ccc3ncnc(Nc4ccc(OCc5cccc(F)c5)c(Cl)c4)c3c2)o1 [lapatinib]
Outline: as §1

pictilisib = compound: CS(=O)(=O)N1CCN(Cc2cc3nc(-c4cccc5[nH]ncc45)nc(N4CCOCC4)c3s2)CC1 [pictilisib]
Outline: as §1

sotrastaurin = compound: CN1CCN(c2nc(C3=C(c4c[nH]c5ccccc45)C(=O)NC3=O)c3ccccc3n2)CC1 [sotrastaurin]
Outline: as §1

[6] = compound: COC1=CC=C(C=C1)CN2C=CC3=C2C=C(C=C3)C(=O)NO
Outline: as §1

filanesib = compound: CON(C)C(=O)N1N=C(c2cc(F)ccc2F)S[C@@]1(CCCN)c1ccccc1 [filanesib]
Outline: as §1

Measured: log2 fold change

SLC1A3 (UniProt P43003)
UniProt P43003, sequence (P43003 whole entry, looked up): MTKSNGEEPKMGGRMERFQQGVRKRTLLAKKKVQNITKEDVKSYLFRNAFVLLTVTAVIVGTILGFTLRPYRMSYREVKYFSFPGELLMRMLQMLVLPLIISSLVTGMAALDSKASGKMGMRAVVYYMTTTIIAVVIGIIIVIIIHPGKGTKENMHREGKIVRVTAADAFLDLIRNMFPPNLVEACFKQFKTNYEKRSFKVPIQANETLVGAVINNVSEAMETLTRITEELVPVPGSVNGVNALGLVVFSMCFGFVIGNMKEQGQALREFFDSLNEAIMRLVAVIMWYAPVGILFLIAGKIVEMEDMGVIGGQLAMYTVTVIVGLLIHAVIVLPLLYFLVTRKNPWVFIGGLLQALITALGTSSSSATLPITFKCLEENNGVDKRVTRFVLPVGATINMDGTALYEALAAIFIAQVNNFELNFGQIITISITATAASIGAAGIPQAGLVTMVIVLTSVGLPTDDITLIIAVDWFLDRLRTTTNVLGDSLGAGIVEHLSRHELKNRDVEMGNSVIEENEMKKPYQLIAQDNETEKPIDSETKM
inactive: saracatinib 0.277 | alvocidib 0.056 | Tubastatin A -0.157 | [1] -0.034 | defactinib -0.013 | rucaparib 0.027 | encorafenib 0.072 | [3] 0.106 | zotarolimus -0.097 | idasanutlin 0 | alisertib 0.017 | [4] 0.118 | gefitinib -0.023 | [5] 0.012 | lapatinib -0.03 | pictilisib 0.02
active: [2] 0.481

RBM6 (UniProt P78332)
inactive: saracatinib -0.032 | sotrastaurin -0.077 | alvocidib -0.073 | Tubastatin A -0.077 | [2] 0.247 | [6] 0.044 | filanesib -0.067 | zotarolimus 0.064 | idasanutlin 0.101 | alisertib -0.431 | [4] -0.02 | gefitinib -0.007 | [5] 0.005 | lapatinib 0.121 | pictilisib -0.044

SH3PXD2B (UniProt A1X283)
inactive: sotrastaurin -0.017 | alvocidib -0.047 | Tubastatin A -0.013 | [1] 0.061 | defactinib 0.013 | rucaparib 0.238 | encorafenib 0.011 | [3] 0.359 | filanesib -0.06 | zotarolimus -0.003 | idasanutlin -0.174 | alisertib -0.02 | gefitinib 0.149 | [5] -0.037 | pictilisib 0.162

SCYL3 isoform 2 (UniProt Q8IZE3)
UniProt Q8IZE3, sequence (Q8IZE3 whole entry, looked up): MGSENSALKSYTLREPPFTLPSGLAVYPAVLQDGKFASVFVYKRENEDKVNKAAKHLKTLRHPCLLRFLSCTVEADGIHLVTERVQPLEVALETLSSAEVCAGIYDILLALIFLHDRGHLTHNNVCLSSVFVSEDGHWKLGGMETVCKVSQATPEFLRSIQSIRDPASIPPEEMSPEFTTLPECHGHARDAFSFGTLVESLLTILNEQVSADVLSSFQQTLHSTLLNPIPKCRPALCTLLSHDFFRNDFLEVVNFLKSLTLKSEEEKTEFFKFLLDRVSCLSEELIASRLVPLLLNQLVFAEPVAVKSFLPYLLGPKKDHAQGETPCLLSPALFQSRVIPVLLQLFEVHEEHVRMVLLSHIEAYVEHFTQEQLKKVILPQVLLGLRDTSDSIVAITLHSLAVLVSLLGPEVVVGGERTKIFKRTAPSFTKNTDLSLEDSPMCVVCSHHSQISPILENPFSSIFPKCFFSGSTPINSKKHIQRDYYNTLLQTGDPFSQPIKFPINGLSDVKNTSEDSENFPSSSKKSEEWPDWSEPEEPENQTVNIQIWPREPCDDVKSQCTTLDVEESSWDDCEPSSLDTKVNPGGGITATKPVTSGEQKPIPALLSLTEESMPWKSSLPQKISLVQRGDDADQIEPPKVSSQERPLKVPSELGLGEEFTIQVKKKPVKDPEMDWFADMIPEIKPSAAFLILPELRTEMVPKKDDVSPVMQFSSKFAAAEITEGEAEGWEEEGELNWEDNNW
inactive: saracatinib 0.014 | alvocidib 0.142 | Tubastatin A -0.063 | [1] -0.042 | defactinib -0.014 | rucaparib 0.06 | [2] -0.009 | encorafenib 0.021 | [3] -0.025 | [6] 0.017 | zotarolimus 0.008 | idasanutlin -0.117 | alisertib 0.063 | [4] 0.039 | gefitinib 0.063 | [5] 0.032 | lapatinib -0.084 | pictilisib 0.018

RPAIN isoform 8 (UniProt Q86UA6)
UniProt Q86UA6, sequence (Q86UA6 whole entry, looked up): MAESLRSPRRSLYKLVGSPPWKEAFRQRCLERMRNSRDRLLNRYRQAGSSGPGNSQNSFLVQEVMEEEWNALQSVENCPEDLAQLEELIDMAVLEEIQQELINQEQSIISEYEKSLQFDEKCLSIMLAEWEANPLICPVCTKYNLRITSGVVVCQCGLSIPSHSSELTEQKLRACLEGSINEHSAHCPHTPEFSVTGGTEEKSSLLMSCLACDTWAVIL
inactive: saracatinib -0.036 | sotrastaurin -0.09 | alvocidib -0.036 | Tubastatin A -0.016 | defactinib -0.231 | [2] -0.082 | [3] 0.094 | [6] -0.055 | filanesib 0.006 | zotarolimus 0.028 | idasanutlin 0.109 | [4] -0.061 | lapatinib -0.063

RALGPS2 (UniProt Q86X27)
UniProt Q86X27, sequence (Q86X27 whole entry, looked up): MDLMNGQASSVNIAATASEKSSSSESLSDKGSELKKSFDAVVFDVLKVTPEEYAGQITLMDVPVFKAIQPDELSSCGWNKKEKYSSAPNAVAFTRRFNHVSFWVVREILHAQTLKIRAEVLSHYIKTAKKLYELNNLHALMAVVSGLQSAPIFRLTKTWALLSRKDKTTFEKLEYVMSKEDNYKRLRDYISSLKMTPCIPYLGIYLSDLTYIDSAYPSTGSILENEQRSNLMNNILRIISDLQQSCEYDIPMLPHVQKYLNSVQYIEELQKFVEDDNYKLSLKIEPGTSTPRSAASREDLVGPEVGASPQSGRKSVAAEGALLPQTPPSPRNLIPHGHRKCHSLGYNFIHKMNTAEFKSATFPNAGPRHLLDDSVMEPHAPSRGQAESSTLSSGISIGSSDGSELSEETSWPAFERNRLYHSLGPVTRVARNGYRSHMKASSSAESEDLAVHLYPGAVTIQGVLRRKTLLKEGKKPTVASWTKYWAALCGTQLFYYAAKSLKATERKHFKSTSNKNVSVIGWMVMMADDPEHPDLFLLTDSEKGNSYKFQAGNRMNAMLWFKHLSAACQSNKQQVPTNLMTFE
inactive: saracatinib -0.042 | alvocidib 0.192 | Tubastatin A 0.18 | [1] -0.098 | defactinib 0.176 | rucaparib -0.133 | [2] 0.159 | encorafenib 0.425 | [3] -0.101 | [6] 0.246 | zotarolimus 0.038 | idasanutlin -0.062 | alisertib 0.109 | [5] 0.132 | pictilisib 0.165

RBBP6 (UniProt Q7Z6E9)
active: filanesib 0.468
inactive: sotrastaurin 0.11 | alvocidib -0.17 | Tubastatin A 0.074 | [1] -0.006 | defactinib -0.056 | rucaparib 0.067 | encorafenib 0.055 | [3] 0.04 | [6] 0.101 | zotarolimus -0.052 | idasanutlin 0.089 | alisertib 0.044 | [4] -0.099 | gefitinib -0.02 | [5] 0.146 | lapatinib 0.101 | pictilisib 0.016

RNF185 (UniProt Q96GF1)
UniProt Q96GF1, sequence (Q96GF1 whole entry, looked up): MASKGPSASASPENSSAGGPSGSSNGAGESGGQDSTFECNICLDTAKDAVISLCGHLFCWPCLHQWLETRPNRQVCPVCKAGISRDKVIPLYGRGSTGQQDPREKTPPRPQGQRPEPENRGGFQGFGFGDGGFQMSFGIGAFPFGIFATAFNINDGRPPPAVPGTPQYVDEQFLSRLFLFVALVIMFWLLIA
inactive: alvocidib -0.003 | Tubastatin A 0.011 | [1] 0.001 | defactinib -0.023 | rucaparib 0.006 | encorafenib -0.094 | [3] 0.125 | zotarolimus 0.117 | idasanutlin -0.143 | alisertib -0.145 | [4] -0.175 | gefitinib 0.007 | [5] -0.016 | lapatinib -0.111 | pictilisib 0.076

SAFB2 (UniProt K7EQU4)
inactive: [6] 0.115 | gefitinib -0.126

RICTOR isoform 3 (UniProt Q6R327)
UniProt Q6R327, sequence (Q6R327 whole entry, looked up): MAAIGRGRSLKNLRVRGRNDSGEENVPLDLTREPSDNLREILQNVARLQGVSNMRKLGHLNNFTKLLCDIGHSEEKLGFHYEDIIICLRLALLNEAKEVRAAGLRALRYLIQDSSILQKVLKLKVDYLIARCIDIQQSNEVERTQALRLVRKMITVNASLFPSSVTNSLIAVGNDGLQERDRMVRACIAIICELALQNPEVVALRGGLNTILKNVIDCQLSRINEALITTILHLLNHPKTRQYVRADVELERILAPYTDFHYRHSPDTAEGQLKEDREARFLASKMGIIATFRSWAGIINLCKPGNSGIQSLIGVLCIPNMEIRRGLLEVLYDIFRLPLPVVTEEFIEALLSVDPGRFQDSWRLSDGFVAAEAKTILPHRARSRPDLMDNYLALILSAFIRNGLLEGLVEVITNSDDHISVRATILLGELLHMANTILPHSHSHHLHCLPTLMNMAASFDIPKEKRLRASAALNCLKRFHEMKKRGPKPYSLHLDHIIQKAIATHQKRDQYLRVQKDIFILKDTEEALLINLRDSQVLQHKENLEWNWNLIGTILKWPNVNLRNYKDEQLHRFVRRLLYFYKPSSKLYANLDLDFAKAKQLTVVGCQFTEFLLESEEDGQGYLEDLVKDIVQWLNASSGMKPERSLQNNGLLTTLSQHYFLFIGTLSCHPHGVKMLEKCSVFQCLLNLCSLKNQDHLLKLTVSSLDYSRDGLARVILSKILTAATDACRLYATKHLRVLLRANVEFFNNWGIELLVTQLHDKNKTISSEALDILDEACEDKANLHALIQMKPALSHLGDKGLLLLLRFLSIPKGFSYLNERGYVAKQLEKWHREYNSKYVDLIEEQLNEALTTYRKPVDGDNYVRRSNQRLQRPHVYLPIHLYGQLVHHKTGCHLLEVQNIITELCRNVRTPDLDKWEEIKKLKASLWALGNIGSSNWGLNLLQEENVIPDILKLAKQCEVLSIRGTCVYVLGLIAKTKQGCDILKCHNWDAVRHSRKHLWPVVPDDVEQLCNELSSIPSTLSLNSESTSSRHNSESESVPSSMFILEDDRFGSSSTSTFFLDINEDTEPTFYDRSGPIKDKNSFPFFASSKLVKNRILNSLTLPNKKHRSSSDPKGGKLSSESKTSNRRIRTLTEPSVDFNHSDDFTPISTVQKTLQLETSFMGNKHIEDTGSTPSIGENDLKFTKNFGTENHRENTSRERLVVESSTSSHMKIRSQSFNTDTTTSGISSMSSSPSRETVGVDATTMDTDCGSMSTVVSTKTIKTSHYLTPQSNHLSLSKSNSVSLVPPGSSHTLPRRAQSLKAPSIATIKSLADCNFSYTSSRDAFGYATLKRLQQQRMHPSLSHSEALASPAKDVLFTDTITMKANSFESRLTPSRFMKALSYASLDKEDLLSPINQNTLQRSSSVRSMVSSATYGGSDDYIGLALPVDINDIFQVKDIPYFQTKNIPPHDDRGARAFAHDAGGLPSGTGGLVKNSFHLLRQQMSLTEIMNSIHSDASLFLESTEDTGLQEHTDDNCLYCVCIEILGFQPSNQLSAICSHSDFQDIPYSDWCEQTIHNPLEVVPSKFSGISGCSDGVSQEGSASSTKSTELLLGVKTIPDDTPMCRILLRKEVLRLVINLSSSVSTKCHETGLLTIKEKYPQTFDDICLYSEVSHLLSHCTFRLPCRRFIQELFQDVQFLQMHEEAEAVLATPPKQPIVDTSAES
inactive: saracatinib 0.087 | Tubastatin A 0.092 | [1] 0.114 | rucaparib -0.128 | [2] 0.154 | encorafenib 0.068 | filanesib -0.028 | idasanutlin -0.066 | [4] 0.003 | gefitinib 0.059 | lapatinib 0.186 | pictilisib -0.062
active: sotrastaurin 0.708

RBM48 isoform 2 (UniProt Q5RL73)
UniProt Q5RL73, sequence (Q5RL73 whole entry, looked up): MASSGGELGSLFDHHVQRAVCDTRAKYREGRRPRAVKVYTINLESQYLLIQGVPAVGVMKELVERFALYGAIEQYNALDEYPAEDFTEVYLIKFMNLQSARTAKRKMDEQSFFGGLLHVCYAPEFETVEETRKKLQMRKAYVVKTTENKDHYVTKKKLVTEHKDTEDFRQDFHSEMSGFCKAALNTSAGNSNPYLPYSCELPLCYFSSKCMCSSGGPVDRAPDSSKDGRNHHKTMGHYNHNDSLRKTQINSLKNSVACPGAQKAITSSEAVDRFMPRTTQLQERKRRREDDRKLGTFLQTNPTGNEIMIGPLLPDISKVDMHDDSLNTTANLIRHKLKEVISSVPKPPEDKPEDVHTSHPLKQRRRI
inactive: sotrastaurin -0.001 | alvocidib -0.011 | Tubastatin A 0.016 | [1] -0.065 | [6] -0.046 | filanesib -0.049 | zotarolimus -0.076 | idasanutlin 0.04 | [4] -0.046 | gefitinib -0.024 | lapatinib 0.011 | pictilisib -0.083

S100A10 (UniProt P60903)
UniProt P60903, sequence (P60903 whole entry, looked up): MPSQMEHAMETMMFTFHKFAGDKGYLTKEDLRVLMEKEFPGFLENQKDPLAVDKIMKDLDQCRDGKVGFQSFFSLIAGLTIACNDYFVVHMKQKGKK
inactive: sotrastaurin -0.147 | alvocidib -0.293 | Tubastatin A 0.195 | rucaparib -0.038 | encorafenib -0.293 | filanesib -0.143 | zotarolimus -0.045 | idasanutlin 0.165 | [4] 0.093 | gefitinib 0.305 | lapatinib 0.01 | pictilisib -0.056

RPS6KA5 (UniProt O75582)
inactive: [1] 0.083 | rucaparib 0.135 | encorafenib 0.148 | [6] -0.276 | alisertib -0.076 | [4] -0.185 | [5] 0.131 | lapatinib 0.057

SDC3 (UniProt O75056)
inactive: saracatinib -0.251 | sotrastaurin -0.074 | alvocidib 0.051 | Tubastatin A 0.163 | defactinib -0.004 | rucaparib -0.513 | [2] 0.036 | encorafenib 0.125 | [3] 0.034 | filanesib 0.081 | zotarolimus -0.045 | idasanutlin 0.166 | gefitinib 0.115 | pictilisib -0.674

RPS3 (UniProt E9PJN9)
inactive: saracatinib -0.069 | Tubastatin A 0.105 | rucaparib 0.064 | [2] -0.028 | encorafenib 0.052 | pictilisib 0.129

RBMY1E (UniProt A6NEQ0)
UniProt A6NEQ0, sequence (A6NEQ0 whole entry, looked up): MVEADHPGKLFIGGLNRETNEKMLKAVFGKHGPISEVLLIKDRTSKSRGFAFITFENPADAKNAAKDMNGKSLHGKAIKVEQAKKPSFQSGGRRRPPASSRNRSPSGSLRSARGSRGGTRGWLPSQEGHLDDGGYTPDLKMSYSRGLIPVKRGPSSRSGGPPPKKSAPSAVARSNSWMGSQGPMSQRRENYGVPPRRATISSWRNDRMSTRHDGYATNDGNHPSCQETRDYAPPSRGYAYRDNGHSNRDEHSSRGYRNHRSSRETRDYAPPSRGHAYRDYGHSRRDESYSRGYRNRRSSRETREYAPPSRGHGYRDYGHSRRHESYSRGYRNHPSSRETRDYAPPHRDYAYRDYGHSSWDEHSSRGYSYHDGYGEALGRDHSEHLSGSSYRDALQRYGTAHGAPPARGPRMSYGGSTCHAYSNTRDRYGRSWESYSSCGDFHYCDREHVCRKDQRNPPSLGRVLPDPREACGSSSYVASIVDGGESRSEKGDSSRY
active: [4] -0.476
inactive: alvocidib -0.015 | Tubastatin A 0.016 | [1] -0.049 | rucaparib -0.055 | encorafenib 0.182 | [6] 0.078 | zotarolimus 0.083 | alisertib -0.035 | gefitinib -0.07 | [5] 0.126 | lapatinib 0.044 | pictilisib 0.015
